# Measurements from paper PMC7862700, “An all-to-all approach to the identification of sequence-specific readers for epigenetic DNA modifications on cytosine”.
# Assays:
# Assay in all cases: DAPPL (digital affinity profiling via proximity ligation, sequencing); 10 mM Tris-HCl pH 7.5, 50 mM NaCl, 1 mM DTT, 4% glycerol, room temperature, 30 min; GST-TFs on glutathione beads, 16-mer random dsDNA library, 0.1% formaldehyde crosslink after washing; high values mean tight binding
# Settings in all cases: protein: recombinant; tags: N-terminal GST; dsDNA, one strand shown
# FLI1 = biological target: T1, FLI1 (Homo sapiens, UniProt Q01543 1-452)
# T1 sequence: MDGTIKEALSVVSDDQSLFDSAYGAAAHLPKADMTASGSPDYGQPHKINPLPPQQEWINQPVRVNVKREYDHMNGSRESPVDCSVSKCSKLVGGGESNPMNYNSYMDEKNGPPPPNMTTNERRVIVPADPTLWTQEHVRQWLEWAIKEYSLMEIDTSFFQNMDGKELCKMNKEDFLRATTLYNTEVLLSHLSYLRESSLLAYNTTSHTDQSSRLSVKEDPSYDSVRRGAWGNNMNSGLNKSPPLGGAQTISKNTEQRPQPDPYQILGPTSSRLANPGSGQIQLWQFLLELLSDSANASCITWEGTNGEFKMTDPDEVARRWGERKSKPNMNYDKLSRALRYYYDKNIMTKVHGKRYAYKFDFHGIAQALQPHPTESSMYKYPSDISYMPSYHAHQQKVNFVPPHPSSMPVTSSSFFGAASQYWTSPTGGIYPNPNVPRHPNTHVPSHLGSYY
# How it was run: (§1)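 Human transcription factors carrying a GST fusion were produced in yeast, bound to glutathione beads, tagged with DNA barcodes and pooled together with a tag-only sample. Each pool was held with 200 nmole of a random double-stranded 16-mer DNA library in Tris/NaCl/DTT/glycerol buffer for 30 min at room temperature, then washed, crosslinked in 0.1% formaldehyde, proximity-ligated with BsaI/T4 ligase (1 h, 37 °C), PCR-amplified and sequenced on an Illumina NextSeq500. Binding signal is the read frequency of each hexamer for a given factor divided by its frequency in the tag-only sample.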
# ELK1 = biological target: T2, ELK1 (Homo sapiens, UniProt P19419 1-428)
# T2 sequence: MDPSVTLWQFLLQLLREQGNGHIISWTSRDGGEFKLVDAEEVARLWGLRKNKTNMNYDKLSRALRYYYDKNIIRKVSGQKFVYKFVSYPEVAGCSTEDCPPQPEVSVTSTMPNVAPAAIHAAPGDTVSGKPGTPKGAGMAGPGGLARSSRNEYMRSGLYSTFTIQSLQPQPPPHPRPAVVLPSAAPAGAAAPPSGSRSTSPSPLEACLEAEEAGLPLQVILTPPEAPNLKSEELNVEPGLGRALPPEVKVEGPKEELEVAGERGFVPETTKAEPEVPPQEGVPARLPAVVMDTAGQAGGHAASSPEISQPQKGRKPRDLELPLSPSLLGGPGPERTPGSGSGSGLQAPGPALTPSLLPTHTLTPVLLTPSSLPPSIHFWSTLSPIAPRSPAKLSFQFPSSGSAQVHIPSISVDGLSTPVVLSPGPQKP
# How it was run: as §1
# GABPA = biological target: T3, GABPA (Homo sapiens, UniProt Q06546 1-454)
# T3 sequence: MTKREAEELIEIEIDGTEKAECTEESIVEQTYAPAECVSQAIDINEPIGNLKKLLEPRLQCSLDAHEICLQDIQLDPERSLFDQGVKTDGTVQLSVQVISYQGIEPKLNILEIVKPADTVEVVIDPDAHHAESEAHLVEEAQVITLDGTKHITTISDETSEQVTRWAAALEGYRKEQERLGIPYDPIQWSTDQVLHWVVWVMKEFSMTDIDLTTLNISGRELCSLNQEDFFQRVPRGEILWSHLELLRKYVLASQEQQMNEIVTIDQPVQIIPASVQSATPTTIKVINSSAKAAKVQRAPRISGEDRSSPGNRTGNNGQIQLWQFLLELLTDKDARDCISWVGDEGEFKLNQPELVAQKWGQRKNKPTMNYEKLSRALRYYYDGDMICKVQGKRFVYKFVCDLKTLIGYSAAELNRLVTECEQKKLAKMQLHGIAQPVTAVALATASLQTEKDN
# How it was run: as §1
# ERG = biological target: T4, ERG (Homo sapiens, UniProt P11308 1-479)
# T4 sequence: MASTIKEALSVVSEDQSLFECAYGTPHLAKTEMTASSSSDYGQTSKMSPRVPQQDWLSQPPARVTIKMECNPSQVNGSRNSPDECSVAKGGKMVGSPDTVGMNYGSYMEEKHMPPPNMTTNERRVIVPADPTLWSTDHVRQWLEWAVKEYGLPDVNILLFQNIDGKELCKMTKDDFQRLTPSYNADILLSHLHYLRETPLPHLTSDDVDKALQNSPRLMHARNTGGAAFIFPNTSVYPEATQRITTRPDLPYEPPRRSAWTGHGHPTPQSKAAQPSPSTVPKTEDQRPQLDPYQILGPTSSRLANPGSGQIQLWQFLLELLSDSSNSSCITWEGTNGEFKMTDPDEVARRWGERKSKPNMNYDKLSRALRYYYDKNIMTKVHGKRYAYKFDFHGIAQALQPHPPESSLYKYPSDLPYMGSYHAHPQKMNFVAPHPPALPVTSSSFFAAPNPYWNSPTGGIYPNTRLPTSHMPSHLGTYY
# How it was run: as §1
# ELF1 = ELF1 (Homo sapiens, UniProt P32519 1-619)
# Sequence of ELF1 (P32519 whole entry): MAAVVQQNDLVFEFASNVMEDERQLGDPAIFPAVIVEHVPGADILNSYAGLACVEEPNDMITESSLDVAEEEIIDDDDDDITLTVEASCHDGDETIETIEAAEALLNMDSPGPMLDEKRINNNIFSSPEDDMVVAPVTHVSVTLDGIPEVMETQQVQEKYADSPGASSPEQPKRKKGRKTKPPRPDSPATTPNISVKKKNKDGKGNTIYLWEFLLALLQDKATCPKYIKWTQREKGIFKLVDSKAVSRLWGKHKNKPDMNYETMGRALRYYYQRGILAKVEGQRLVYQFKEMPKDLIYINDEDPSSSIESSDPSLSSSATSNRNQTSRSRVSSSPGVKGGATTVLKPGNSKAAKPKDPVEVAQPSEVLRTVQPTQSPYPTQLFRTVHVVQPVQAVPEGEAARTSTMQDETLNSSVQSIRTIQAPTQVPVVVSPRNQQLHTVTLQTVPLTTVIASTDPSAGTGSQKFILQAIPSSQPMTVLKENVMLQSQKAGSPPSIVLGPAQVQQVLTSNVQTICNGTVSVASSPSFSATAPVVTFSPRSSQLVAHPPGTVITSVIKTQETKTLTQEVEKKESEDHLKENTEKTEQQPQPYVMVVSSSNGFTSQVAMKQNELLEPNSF
# How it was run: as §1
# EHF = biological target: T5, EHF (Homo sapiens, UniProt Q9NZC4 1-300)
# T5 sequence: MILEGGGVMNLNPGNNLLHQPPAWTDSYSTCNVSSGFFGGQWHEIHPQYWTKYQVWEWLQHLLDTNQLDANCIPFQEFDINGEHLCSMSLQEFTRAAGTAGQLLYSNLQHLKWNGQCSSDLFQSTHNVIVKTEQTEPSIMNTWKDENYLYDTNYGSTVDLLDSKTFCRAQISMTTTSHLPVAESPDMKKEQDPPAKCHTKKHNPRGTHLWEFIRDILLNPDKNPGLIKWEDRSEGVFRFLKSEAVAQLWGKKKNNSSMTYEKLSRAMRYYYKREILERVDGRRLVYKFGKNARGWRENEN
# How it was run: as §1
# SPI1 = SPI1 (Homo sapiens, UniProt P17947 1-270)
# How it was run: as §1
# SPIB = SPIB (Homo sapiens, UniProt Q01892 1-262)
# Sequence of SPIB (Q01892 whole entry): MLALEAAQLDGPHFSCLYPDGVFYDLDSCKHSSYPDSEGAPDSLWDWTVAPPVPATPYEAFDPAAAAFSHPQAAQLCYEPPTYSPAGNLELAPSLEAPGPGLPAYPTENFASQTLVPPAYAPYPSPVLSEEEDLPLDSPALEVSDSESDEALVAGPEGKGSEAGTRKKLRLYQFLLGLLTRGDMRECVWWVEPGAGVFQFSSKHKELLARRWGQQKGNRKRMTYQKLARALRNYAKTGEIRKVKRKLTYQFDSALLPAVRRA
# How it was run: as §1
# ELK3 = biological target: T6, ELK3 (Homo sapiens, UniProt P41970 1-407)
# T6 sequence: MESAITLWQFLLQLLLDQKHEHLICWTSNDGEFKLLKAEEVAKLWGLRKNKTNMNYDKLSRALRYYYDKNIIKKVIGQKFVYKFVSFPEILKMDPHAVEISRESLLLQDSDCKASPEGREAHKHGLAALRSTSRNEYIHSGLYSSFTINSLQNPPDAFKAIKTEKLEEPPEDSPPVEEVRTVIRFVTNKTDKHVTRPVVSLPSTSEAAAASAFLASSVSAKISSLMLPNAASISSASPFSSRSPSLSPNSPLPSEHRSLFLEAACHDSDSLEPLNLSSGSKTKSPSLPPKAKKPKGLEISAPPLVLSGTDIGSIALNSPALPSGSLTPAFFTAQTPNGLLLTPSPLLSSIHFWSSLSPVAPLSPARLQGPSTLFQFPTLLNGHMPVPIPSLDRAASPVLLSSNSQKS
# How it was run: as §1
# FEV = biological target: T7, FEV (Homo sapiens, UniProt Q99581 1-238)
# T7 sequence: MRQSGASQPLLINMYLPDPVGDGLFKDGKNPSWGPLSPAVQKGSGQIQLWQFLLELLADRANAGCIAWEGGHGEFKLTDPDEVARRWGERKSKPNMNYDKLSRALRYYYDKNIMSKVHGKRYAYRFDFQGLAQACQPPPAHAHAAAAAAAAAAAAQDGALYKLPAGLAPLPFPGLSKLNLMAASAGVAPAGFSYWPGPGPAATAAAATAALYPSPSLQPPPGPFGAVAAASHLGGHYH
# How it was run: as §1
# ETV5 = ETV5 (Homo sapiens, UniProt P41161 1-510)
# Sequence of ETV5 (P41161 whole entry): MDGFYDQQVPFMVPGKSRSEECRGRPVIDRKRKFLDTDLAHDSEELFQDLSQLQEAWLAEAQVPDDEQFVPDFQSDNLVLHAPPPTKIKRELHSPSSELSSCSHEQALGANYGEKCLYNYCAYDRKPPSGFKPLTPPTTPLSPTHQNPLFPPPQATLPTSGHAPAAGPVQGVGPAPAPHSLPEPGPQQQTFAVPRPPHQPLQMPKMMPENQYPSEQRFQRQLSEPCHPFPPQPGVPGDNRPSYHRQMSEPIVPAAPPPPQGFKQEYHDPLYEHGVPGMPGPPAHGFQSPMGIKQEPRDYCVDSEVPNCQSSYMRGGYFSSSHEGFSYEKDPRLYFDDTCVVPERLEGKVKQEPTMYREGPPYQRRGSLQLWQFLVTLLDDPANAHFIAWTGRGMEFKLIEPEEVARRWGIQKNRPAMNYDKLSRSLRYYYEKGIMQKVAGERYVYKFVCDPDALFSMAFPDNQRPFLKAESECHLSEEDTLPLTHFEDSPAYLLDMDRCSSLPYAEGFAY
# How it was run: as §1
# SPIC = biological target: T8, SPIC (Homo sapiens, UniProt Q8N5J4 1-248)
# T8 sequence: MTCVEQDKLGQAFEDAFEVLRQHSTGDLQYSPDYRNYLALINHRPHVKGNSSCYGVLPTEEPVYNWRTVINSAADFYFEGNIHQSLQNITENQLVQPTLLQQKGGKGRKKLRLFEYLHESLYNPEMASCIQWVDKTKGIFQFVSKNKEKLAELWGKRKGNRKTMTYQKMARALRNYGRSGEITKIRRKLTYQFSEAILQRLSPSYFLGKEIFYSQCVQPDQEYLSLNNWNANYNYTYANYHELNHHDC
# How it was run: as §1
# ELF4 = ELF4 (Homo sapiens, UniProt Q99607 1-663)
# Sequence of ELF4 (Q99607 whole entry): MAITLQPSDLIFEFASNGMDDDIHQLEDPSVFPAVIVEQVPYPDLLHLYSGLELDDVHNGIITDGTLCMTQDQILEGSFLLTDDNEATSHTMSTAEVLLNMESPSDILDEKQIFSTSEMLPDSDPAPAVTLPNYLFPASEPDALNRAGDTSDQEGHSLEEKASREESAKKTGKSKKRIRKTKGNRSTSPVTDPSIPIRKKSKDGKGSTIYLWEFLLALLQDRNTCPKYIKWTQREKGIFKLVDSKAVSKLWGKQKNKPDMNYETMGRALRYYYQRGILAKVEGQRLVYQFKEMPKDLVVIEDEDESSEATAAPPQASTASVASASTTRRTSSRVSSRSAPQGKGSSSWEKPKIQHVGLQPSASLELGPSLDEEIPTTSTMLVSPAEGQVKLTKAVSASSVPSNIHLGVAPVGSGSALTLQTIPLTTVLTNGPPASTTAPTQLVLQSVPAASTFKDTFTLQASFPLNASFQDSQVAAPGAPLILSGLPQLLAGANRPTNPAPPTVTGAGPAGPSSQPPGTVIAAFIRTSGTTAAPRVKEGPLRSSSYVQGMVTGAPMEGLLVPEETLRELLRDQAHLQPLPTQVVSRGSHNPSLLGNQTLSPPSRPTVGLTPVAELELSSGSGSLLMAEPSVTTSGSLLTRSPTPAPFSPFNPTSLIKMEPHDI
# How it was run: as §1
# ETV1 = ETV1 (Homo sapiens, UniProt P50549 1-477)
# Sequence of ETV1 (P50549 whole entry): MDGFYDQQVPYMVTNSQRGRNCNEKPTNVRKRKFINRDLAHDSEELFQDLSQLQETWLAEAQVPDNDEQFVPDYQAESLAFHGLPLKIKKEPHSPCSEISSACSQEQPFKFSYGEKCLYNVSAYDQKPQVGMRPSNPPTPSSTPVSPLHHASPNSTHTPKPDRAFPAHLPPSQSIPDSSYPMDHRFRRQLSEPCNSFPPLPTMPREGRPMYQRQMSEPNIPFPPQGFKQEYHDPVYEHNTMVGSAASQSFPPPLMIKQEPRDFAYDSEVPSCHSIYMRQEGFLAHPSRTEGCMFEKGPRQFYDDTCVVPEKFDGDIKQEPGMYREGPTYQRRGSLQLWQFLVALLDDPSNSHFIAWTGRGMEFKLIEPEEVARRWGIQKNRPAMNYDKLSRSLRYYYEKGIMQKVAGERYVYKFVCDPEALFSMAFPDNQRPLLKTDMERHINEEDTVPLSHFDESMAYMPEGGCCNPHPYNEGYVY
# How it was run: as §1
# ERF = biological target: T9, ERF (Homo sapiens, UniProt P50548 1-548)
# T9 sequence: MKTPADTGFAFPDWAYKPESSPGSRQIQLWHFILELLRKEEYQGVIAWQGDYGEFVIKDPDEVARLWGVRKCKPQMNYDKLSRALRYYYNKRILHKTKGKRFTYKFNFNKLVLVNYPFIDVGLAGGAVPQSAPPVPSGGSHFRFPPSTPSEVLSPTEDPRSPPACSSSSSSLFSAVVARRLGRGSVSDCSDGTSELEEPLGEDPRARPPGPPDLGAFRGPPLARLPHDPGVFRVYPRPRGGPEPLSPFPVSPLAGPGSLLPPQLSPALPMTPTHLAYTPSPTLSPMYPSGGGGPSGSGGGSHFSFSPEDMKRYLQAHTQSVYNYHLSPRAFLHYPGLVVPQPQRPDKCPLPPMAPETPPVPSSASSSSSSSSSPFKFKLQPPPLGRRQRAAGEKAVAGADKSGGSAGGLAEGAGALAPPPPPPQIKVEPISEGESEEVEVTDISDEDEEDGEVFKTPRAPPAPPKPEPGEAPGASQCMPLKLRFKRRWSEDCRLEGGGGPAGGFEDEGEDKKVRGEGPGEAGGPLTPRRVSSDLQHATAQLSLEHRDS
# How it was run: as §1
# ETV3L = biological target: T10, ETV3L (Homo sapiens, UniProt Q6ZN32 1-361)
# T10 sequence: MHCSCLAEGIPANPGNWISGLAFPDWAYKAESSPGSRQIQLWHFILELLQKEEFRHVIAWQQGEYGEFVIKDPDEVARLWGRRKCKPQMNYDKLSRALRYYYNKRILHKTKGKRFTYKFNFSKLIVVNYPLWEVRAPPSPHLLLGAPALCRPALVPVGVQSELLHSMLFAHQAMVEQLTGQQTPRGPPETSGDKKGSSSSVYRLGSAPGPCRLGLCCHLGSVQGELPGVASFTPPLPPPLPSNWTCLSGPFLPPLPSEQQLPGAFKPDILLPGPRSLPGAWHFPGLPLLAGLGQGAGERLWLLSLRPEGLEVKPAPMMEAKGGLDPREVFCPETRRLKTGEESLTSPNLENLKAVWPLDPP
# How it was run: as §1
# ETS2 = biological target: T11, ETS2 (Homo sapiens, UniProt P15036 1-469)
# T11 sequence: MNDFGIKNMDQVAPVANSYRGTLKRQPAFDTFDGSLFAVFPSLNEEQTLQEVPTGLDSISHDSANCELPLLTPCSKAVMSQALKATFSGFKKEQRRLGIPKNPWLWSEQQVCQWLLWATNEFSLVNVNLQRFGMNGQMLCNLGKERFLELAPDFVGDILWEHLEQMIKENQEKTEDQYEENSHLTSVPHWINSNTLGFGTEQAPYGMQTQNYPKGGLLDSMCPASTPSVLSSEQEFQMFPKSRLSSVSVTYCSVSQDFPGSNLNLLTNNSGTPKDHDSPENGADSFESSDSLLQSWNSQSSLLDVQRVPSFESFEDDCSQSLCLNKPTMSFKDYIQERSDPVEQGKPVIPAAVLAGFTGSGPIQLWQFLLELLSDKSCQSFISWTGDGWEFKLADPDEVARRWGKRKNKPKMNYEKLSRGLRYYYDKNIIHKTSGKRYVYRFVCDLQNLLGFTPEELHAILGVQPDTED
# How it was run: as §1
# SPDEF = biological target: T12, SPDEF (Homo sapiens, UniProt O95238 1-335)
# T12 sequence: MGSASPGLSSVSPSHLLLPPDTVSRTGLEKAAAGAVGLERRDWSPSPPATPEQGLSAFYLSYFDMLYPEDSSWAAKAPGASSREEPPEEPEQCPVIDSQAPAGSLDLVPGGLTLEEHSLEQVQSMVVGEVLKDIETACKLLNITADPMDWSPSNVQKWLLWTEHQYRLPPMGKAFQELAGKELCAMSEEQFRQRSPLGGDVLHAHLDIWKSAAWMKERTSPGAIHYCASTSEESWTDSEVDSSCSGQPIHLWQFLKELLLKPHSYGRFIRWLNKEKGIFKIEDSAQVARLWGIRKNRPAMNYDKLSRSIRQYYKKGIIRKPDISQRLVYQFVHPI
# How it was run: as §1
# ETV3 = biological target: T13, ETV3 (Homo sapiens, UniProt P41162-2 1-143)
# T13 sequence: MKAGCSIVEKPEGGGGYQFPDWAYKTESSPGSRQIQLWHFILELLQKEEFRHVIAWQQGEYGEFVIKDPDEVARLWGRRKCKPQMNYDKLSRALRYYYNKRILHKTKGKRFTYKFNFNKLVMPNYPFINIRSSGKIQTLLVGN
# How it was run: as §1
sequence,measurement,setting,value
GCTGCG,binding signal,FLI1,"1.01 fold enrichment (6-mer frequency, TF over GST control)"
same,binding signal,ELK1,"1.12 fold enrichment (6-mer frequency, TF over GST control)"
same,binding signal,GABPA,"1.1 fold enrichment (6-mer frequency, TF over GST control)"
same,binding signal,ERG,"1.09 fold enrichment (6-mer frequency, TF over GST control)"
same,binding signal,ELF1,"1.13 fold enrichment (6-mer frequency, TF over GST control)"
same,binding signal,EHF,"1.21 fold enrichment (6-mer frequency, TF over GST control)"
same,binding signal,SPI1,"1.08 fold enrichment (6-mer frequency, TF over GST control)"
same,binding signal,SPIB,"1.08 fold enrichment (6-mer frequency, TF over GST control)"
same,binding signal,ELK3,"1.04 fold enrichment (6-mer frequency, TF over GST control)"
same,binding signal,FEV,"1.1 fold enrichment (6-mer frequency, TF over GST control)"
same,binding signal,ETV5,"1.12 fold enrichment (6-mer frequency, TF over GST control)"
same,binding signal,SPIC,"1.08 fold enrichment (6-mer frequency, TF over GST control)"
same,binding signal,ELF4,"1.1 fold enrichment (6-mer frequency, TF over GST control)"
same,binding signal,ETV1,"1.16 fold enrichment (6-mer frequency, TF over GST control)"
same,binding signal,ERF,"1.08 fold enrichment (6-mer frequency, TF over GST control)"
same,binding signal,ETV3L,"1.13 fold enrichment (6-mer frequency, TF over GST control)"
same,binding signal,ETS2,"1.14 fold enrichment (6-mer frequency, TF over GST control)"
same,binding signal,SPDEF,"1.02 fold enrichment (6-mer frequency, TF over GST control)"
same,binding signal,ETV3,"1.07 fold enrichment (6-mer frequency, TF over GST control)"
